Laboratory results taken from PubChem BioAssay AID504850 (National Center for Advancing Translational Sciences (NCATS), 2011).
About 1,200 (52%) of roughly 2,300 compounds were called active. Inconclusive results (about 34%) are left out. The call rests on the fitted dose curve; in most records, active means well fitted inhibition curve with a large enough effect; inconclusive means small, poorly fitted or top-dose-only effect, or effect the other way; inactive means no such curve, though single readings can be large or run the other way. The set was probably picked from earlier hits. The list shows a part of the results.

Test: Confirmation screen for delayed death inhibitors of the malarial parasite plastid, 48 hour incubation; further: nearly all actives have a fitted effect of over 65% in size
Details: P. falciparum-infected erythrocytes, luciferase growth; series mostly up to 28.7 µM
Summary of the method: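 Single-generation (48 h, 37 C) exposure of integrated firefly luciferase-reporter P. falciparum in red cells, 0.1% parasitemia at 2% hematocrit, Albumax-supplemented RPMI. Falling luciferase signal marks parasite growth inhibition.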
Potency means the concentration at half of the fitted maximal effect.

SMILES | Potency
CCCn1cc(S(=O)(=O)c2ccc(Cl)cc2)c(=O)c2cc(OC)ccc21 | 12.6 µM (active)
Cn1cc([N+](=O)[O-])c(C(=O)Nc2ccn(C34CC5CC(CC(C5)C3)C4)n2)n1 | inactive
CN(Cc1c(C(=O)N/N=C/c2cccc(O)c2)nnn1-c1nonc1N)c1ccccc1 | inactive
COc1cccc(CN(C)Cc2cc(=O)oc3c(C)c(C)ccc23)c1 | inactive
COc1ccccc1-n1c(=S)[nH]c2c(sc(=S)n2-c2ccc(C)cc2C)c1=O | 3.16 µM (active)
CCc1ccc(OCCNC(=O)c2ccccc2SCc2ccccc2)cc1 | 14.1 µM (active)
CN(C)c1ccc(S(=O)(=O)N2CCCCC2)cc1NC(=O)C1=NN(c2ccccc2)C(=O)CC1 | 8.91 µM (active)
COCCN(C(=O)CCCC(=O)Nc1ccccn1)C(C(=O)NC1CCCCC1)c1ccc(C)cc1 (stereo not given) | 11.2 µM (active)
N=C1S/C(=C\c2ccco2)C(=O)N1c1nccs1 | 14.1 µM (active)
C/C1=C\CCC2C(/C=C(\C)CC1)OC(=O)C2CN1CCCCC1 (stereo not given) | 12.6 µM (active)
Cc1cc(=O)n2nc(N3CCCC(C(=O)NCc4ccc(Cl)cc4)C3)sc2n1 (stereo not given) | 12.6 µM (active)
COC1C(OC(=O)/C=C/C=C/C=C/C=C/C(=O)O)CCC2(CO2)C1C1(C)OC1CC=C(C)C (stereo not given) | 0.0562 µM (active)
CC[n+]1ccccc1/C=C/c1ccc(N(C)C)cc1 | 2.24 µM (active)
COc1ccc2c(C)c(CCC(=O)NC3CC3)c(=O)oc2c1C | 3.98 µM (active)
CCOC(=O)c1c(C)[nH]c(C(=O)Nc2cc(OCC)c(N3CCOCC3)cc2OCC)c1C | 2.51 µM (active)
CCC1S/C(=N/N=C/c2ccco2)N(Cc2ccccc2C)C1=O (stereo not given) | 11.2 µM (active)
Nc1nonc1-n1nnc(C(=O)N/N=C/c2ccc(Cl)cc2)c1-c1ccc2c(c1)OCO2 | 0.0562 µM (active)
Cc1ccc(NC(=O)CN(C)C(=O)c2cccc(S(=O)(=O)NCc3ccco3)c2)cc1 | inactive
CCOC(=O)c1c(-c2ccc(F)cc2)csc1NC(=O)c1c(-c2ccccc2)noc1C | 8.91 µM (active)
COc1ccc(-c2c(-c3ccc(OC)c(C)c3O)n[nH]c2C)cc1 | 14.1 µM (active)
COc1cccc([C@@H]2Oc3ccc(OC)cc3C(=O)[C@H]2O)c1 | 7.94 µM (active)
CN(CCCNC(=O)c1ccc(CS(=O)c2ccc(Br)cc2)o1)Cc1ccccc1 (stereo not given) | 8.91 µM (active)

SMILES | Potency
N#CCCn1nc(-c2ccc(Cl)cc2)cc1Nc1ccccc1NC(=O)C(F)(F)F | inactive
OC1(c2cccs2)CN(c2ccc(Cl)cc2)C2=[N+]1CCCC2 (stereo not given) | 10 µM (active)
O=C(NCc1ccc2c(c1)OCO2)c1nc(S(=O)(=O)Cc2ccccc2)ncc1Cl | inactive
COc1ccc(C(=O)NC2CCCc3c2cnn3-c2cccc(C)c2C)o1 (stereo not given) | 12.6 µM (active)
Cc1nc2scc(C)n2c(=O)c1S(=O)(=O)NCc1ccccc1Cl | inactive
O=C(Oc1nsnc1N1CCCCC1)N1CCOCC1 | 12.6 µM (active)
CCCCC1(c2ccc(F)cc2)NC(=O)N(CC(=O)N2CCN(C(=O)c3ccco3)CC2)C1=O (stereo not given) | 14.1 µM (active)
Cc1ccc(C)c(-c2cc(C(=O)NNC(=S)NCC(C)C)c3ccccc3n2)c1 | 14.1 µM (active)
COc1ccc(NC(=O)CCCn2nc(C)c3c(C)n(-c4ccccc4)nc3c2=O)cc1 | 11.2 µM (active)
CN(CCC#N)C(=O)COC(=O)c1ccc2[nH]c3c(c2c1)CCCC3 | inactive
COCCn1c(C)cc(C(=O)CSc2cc(C)c3ccc(OC)cc3n2)c1C | 12.6 µM (active)
CCOC(=O)N1CCN(C(=O)c2ccc3c(c2)N(Cc2cc(C)ccc2C)C(=O)c2ccccc2S3=O)CC1 (stereo not given) | 4.47 µM (active)
Cc1ccc2cc3cc(C(=O)NCCCN4CCCC4=O)oc3nc2c1 | 3.16 µM (active)
Cc1cccc2c1NC(=O)/C2=C\C(=O)c1cccs1 | inactive
CC(=O)N1CCc2cc(S(=O)(=O)N3CC(C)CC(C)C3)ccc21 (stereo not given) | 11.2 µM (active)
O=C(N/N=C/c1cccn1-c1ccc([N+](=O)[O-])cc1)c1cccnc1 | 10 µM (active)
Cc1cccc(N(C)C(=O)CN(C)S(=O)(=O)c2ccc3c(c2)c(=O)n(C)c(=O)n3C)c1 | 12.6 µM (active)
O=C(Nc1ccccc1F)c1ccc(CN2CCN(c3ccccc3)CC2)cc1 | inactive
COc1cc(/C=C2\CC(C(C)(C)C)C/C(=C\c3cc(OC)c(OC)c(OC)c3)C2=O)cc(OC)c1OC (stereo not given) | 5.01 µM (active)
O=c1cc(CSc2nc(NCc3ccccc3)c3ccccc3n2)nc2ccc(Cl)cn12 | 5.01 µM (active)
Cn1cnc([N+](=O)[O-])c1Sc1ccc(Br)cc1 | inactive
COC(=O)CCC(=O)OC1(C)C(=O)C=C2C=C(C3CC3)N(CCCOC(C)C)C=C2C1=O (stereo not given) | 2 µM (active)

SMILES | Potency
Cc1ccc(C(=O)OCc2nnc(-c3ccc(Br)cc3)o2)cc1 | inactive
CC(=O)NCCC(=O)Nc1cc(S(=O)(=O)N2CCOCC2)ccc1Oc1ccccc1 | 11.2 µM (active)
O=[N+]([O-])c1ccc(N2CCN(c3ccccc3)CC2)nc1 | inactive
O=C(Nn1c(COc2ccccc2)nc2ccccc2c1=O)C(Cl)(Cl)Cl | inactive
c1ccc(Cn2nnc3c(N4CCCCCC4)ncnc32)cc1 | 14.1 µM (active)
CNC(=S)N(CCc1c(C)[nH]c2ccc(C)cc12)Cc1cc(OC)c(OC)c(OC)c1 | 12.6 µM (active)
O=C(Nc1ccccc1C(F)(F)F)N1CCN(c2ccc3nnc(-c4ccc(F)cc4)n3n2)CC1 | 7.08 µM (active)
CCN(CC)C(=O)C1CCCN(C(=O)c2cc(COc3ccc4ncccc4c3)on2)C1 (stereo not given) | 11.2 µM (active)
CN(C)CCn1c(=O)n(Cc2ccco2)c(=O)c2c3c(sc21)CCCCC3 | 12.6 µM (active)
COC(=O)C1=C(C)N(CC2CC2)C(=NCc2cc(OC)c(OC)c(OC)c2)N[C@H]1c1ccccc1 | 12.6 µM (active)
Cc1cc(C)c2[nH]c(C(=O)N3CCC(n4nccc4NC(=O)C4CC4)CC3)c(C)c2c1 | 12.6 µM (active)
COCCNC(=O)c1cccc(OC2CCN(Cc3ccc(C(C)C)cc3)CC2)c1 | 14.1 µM (active)
COc1cccc(N/C(SCc2cccc([N+](=O)[O-])c2)=C(/C#N)C(N)=O)c1 | inactive
C/C(=C\C(=O)c1ccncc1)Nc1ccccc1O | 14.1 µM (active)
O=C(NC1CCCN(Cc2ccc(Cl)cc2)C1)c1cnc2ccccn2c1=O (stereo not given) | 15.8 µM (active)
Cc1cc(=O)n2nc(N3CCC(C(=O)NCc4ccc(Cl)cc4)CC3)sc2n1 | 12.6 µM (active)
CCOC(=O)C1CCN(C(=O)C(=O)Nc2ccc3nc4n(c(=O)c3c2)CCCCC4)CC1 | 14.1 µM (active)
Cc1ccc(CN2CCC(CNS(=O)(=O)c3ccc(-c4ccc(=O)[nH]n4)s3)CC2)cc1 | 5.01 µM (active)
O=C(Nn1c(-c2ccccc2)nc2ccccc2c1=O)c1ccco1 | inactive
CCC(C(=O)O)C1OC(C(C)C(O)C(C)C(=O)C(CC)C2OC3(C=CC(O)C4(CCC(C)(C5CCC(O)(CC)C(C)O5)O4)O3)C(C)CC2C)C(C)CC1C (stereo not given) | 0.251 µM (active)
COc1cc2cc[n+](Cc3ccc([N+](=O)[O-])cc3)cc2cc1OC | 5.01 µM (active)
COCCNCC(=O)NC12CC3CC(CC(C3)C1)C2 | inactive

SMILES | Potency
CC(C)C(=O)N1CCN(c2ccc(NC(=O)c3ccco3)cc2Cl)CC1 | 7.94 µM (active)
Nc1nnnn1/N=C/C(Br)=C/c1ccccc1 | 12.6 µM (active)
Cc1cccc(C)c1NC(=O)CCCSc1nnc(-c2ccc(F)cc2)n1-c1ccccc1 | 15.8 µM (active)
Cc1cc(C)c(C(=O)/C=C/c2cccc3ccccc23)c(=O)[nH]1 | 8.91 µM (active)
N#Cc1cc(C(=O)c2cc(Cl)ccc2O)cn(-c2ccccc2)c1=O | 14.1 µM (active)
CC1(C)Cc2c(ccc3ccccc23)C(c2cc3ccccc3oc2=O)=N1 | 12.6 µM (active)
O=C1Nc2ccccc2/C1=C/C(=O)c1cccs1 | inactive
CCc1ccc(/C=N/n2c(C)cc(C)c(C#N)c2=O)cc1 | 6.31 µM (active)
CC(=O)c1c(C)cc(C)c(CSc2nc(C)cc(=O)[nH]2)c1C | inactive
COc1ccc(NS(=O)(=O)c2ccc(N3CCOCC3)c(NC(=O)c3ccc(OC)cc3)c2)cc1 | 11.2 µM (active)
COc1ccc(C2CC(=O)C3=C(C2)Nc2ccccc2NC3c2coc3ccccc3c2=O)cc1OC (stereo not given) | 1.26 µM (active)
O=c1[nH]c(C2CCN(S(=O)(=O)c3cccc([N+](=O)[O-])c3)CC2)nc2c1nnn2Cc1ccccc1 | 10 µM (active)
O=C(Nc1ccc(N2CCN(C(=O)c3ccco3)CC2)cc1)c1ccc(F)cc1 | 11.2 µM (active)
Cc1c(O)ccc2c(CN(C)Cc3ccccc3)cc(=O)oc12 | 14.1 µM (active)
CCN(CC)S(=O)(=O)c1ccc(C2=NOC3(C2)N(C)c2ccccc2C3(C)C)cc1 (stereo not given) | 12.6 µM (active)
Cc1nc(-c2ccccn2)sc1C(=O)Nc1ccc(Cl)c(Cl)c1 | inactive
N#Cc1ccc(Oc2ccc(-c3nc4ccccc4nc3-c3ccccc3)cc2)cc1C#N | 11.2 µM (active)
COCCN(C(=S)Nc1ccc(OC)c(Cl)c1)C1CCN(C(C)C)CC1 | 14.1 µM (active)
COc1ccc(C(=O)NCC(=O)N/N=C/c2ccc([N+](=O)[O-])s2)cc1OC | 11.2 µM (active)
